From PubChem BioAssay AID1159580 (chemical genetic matrix, 2015)
“And” between values parts separate entries of the source, which are not always exact repeats. Equal values may be shown once. Screen size: about 5,500 compounds; about 2,000 (36%) were called active. Not shown: some 18% with an inconclusive outcome. The list shows a part of the results. Values without a mark were called inactive. No stated cut-off is given here; in the data, active means normalized growth mostly below about 0.91 (no sharp cut-off); inconclusive means no clear call, values can overlap the other calls; inactive means mostly above about 0.92.

Experiment: chemical genetic growth profiling, strain panel (AID 1159580);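 further: tested at 20 µM; growth read once vehicle control cultures reached saturation at 30 °C; 1 = growth at the plate median or of vehicle wells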
Conditions: S. cerevisiae deletion strains, growth OD

CC1(C)C2CC[C@]3(C)C(C(=O)C=C4[C@H]5C[C@@](C)(C(=O)O)CC[C@]5(C)CC[C@]43C)[C@@]2(C)CC[C@@H]1O (stereo partly specified)
normalized growth (locus YAL013W, strain DEP1, stronger effect = lower value): 1.04 | normalized growth (locus YAL021C, strain ccr4, stronger effect = lower value): 1.02 | normalized growth (locus YAL026C, strain drs2, stronger effect = lower value): 0.881 (active) | normalized growth (locus YAL030W, strain snc1, stronger effect = lower value): 1 | normalized growth (locus YBL061C, strain skt5, stronger effect = lower value): 0.972 | normalized growth (locus YBR009C, strain hhf1, stronger effect = lower value): 0.861 (active) | normalized growth (locus YBR021W, strain FUR4, stronger effect = lower value): 1 | normalized growth (locus YBR023C, strain chs3, stronger effect = lower value): 0.941 | normalized growth (locus YBR171W, strain sec66, stronger effect = lower value): 1.02 | normalized growth (locus YBR229C, strain ROT2, stronger effect = lower value): 1.04 | normalized growth (locus YBR231C, strain swc5, stronger effect = lower value): 0.98 | normalized growth (locus YBR279W, strain paf1, stronger effect = lower value): 0.948 | normalized growth (locus YCL011C, strain gbp2, stronger effect = lower value): 0.923 | normalized growth (locus YCL016C, strain dcc1, stronger effect = lower value): 0.944 | normalized growth (locus YCL029C, strain bik1, stronger effect = lower value): 0.962 | normalized growth (locus YCL061C, strain MRC1, stronger effect = lower value): 0.96 | normalized growth (locus YCL069W, strain vba3, stronger effect = lower value): 0.955 | normalized growth (locus YCR088W, strain abp1, stronger effect = lower value): 1.01 | normalized growth (locus YDL005C, strain med2, stronger effect = lower value): 1 | normalized growth (locus YDL035C, strain GPR1, stronger effect = lower value): 0.969 | normalized growth (locus YDL040C, strain nat1, stronger effect = lower value): 0.995 | normalized growth (locus YDL074C, strain BRE1, stronger effect = lower value): 1.02 | normalized growth (locus YDL101C, strain DUN1, stronger effect = lower value): 1.02 | normalized growth (locus YDL134C, strain PPH21, stronger effect = lower value): 1.03 | normalized growth (locus YDL185W, strain tfp1, stronger effect = lower value): 1.01 | normalized growth (locus YDL192W, strain arf1, stronger effect = lower value): 1.01 | normalized growth (locus YDR001C, strain nth1, stronger effect = lower value): 1.02 | normalized growth (locus YDR069C, strain doa4, stronger effect = lower value): 0.985 | normalized growth (locus YDR101C, strain arx1, stronger effect = lower value): 0.988 | normalized growth (locus YDR137W, strain rgp1, stronger effect = lower value): 0.743 (active) | normalized growth (locus YDR150W, strain NUM1, stronger effect = lower value): 1.06 | normalized growth (locus YDR159W, strain sac3, stronger effect = lower value): 0.977 | normalized growth (locus YDR162C, strain NBP2, stronger effect = lower value): 1.02 | normalized growth (locus YDR195W, strain ref2): 1.1 | normalized growth (locus YDR297W, strain sur2, stronger effect = lower value): 0.963 | normalized growth (locus YDR318W, strain mcm21, stronger effect = lower value): 0.994 | normalized growth (locus YDR334W, strain swr1, stronger effect = lower value): 1.04 | normalized growth (locus YDR335W, strain msn5, stronger effect = lower value): 0.941 | normalized growth (locus YDR388W, stronger effect = lower value): 1.01 | normalized growth (locus YDR392W, strain spt3, stronger effect = lower value): 0.493 (active) | normalized growth (locus YDR502C, strain sam2, stronger effect = lower value): 1 | normalized growth (locus YEL003W, strain gim4, stronger effect = lower value): 0.97 | normalized growth (locus YEL037C, strain rad23, stronger effect = lower value): 1.01 | normalized growth (locus YEL061C, strain CIN8 (second series), stronger effect = lower value): 0.983 | normalized growth (locus YEL061C, strain CIN8, stronger effect = lower value): 1.04 | normalized growth (locus YER015W, strain faa2, stronger effect = lower value): 0.933 | normalized growth (locus YER016W, strain bim1, stronger effect = lower value): 1.02 | normalized growth (locus YER110C, stronger effect = lower value): 1.01 | normalized growth (locus YER111C, strain swi4, stronger effect = lower value): 1.01 | normalized growth (locus YER155C, strain BEM2 (second series), stronger effect = lower value): 0.874 | normalized growth (locus YER155C, strain BEM2, stronger effect = lower value): 1.05 | normalized growth (locus YER167W, strain BCK2, stronger effect = lower value): 1.04 | normalized growth (locus YFR010W, strain ubp6, stronger effect = lower value): 0.99 | normalized growth (locus YGL078C, strain dbp3, stronger effect = lower value): 0.94 | normalized growth (locus YGL086W, strain mad1, stronger effect = lower value): 1.01 | normalized growth (locus YGL167C, strain pmr1, stronger effect = lower value): 1.02 | normalized growth (locus YGL173C, strain kem1, stronger effect = lower value): 0.999 | normalized growth (locus YGL227W, strain vid30, stronger effect = lower value): 1.02 | normalized growth (locus YGL240W, strain doc1, stronger effect = lower value): 0.879 (active) | normalized growth (locus YGL248W, strain PDE1, stronger effect = lower value): 1.03 | normalized growth (locus YGL253W, strain hxk2, stronger effect = lower value): 0.754 (active) | normalized growth (locus YGR078C, strain PAC10, stronger effect = lower value): 1.01 | normalized growth (locus YGR135W, strain pre9, stronger effect = lower value): 0.985 | normalized growth (locus YGR229C, strain SMI1, stronger effect = lower value): 0.984 | normalized growth (locus YGR252W, strain gcn5, stronger effect = lower value): 0.935 | normalized growth (locus YHR013C, strain ard1, stronger effect = lower value): 0.965 | normalized growth (locus YHR027C, strain rpn1, stronger effect = lower value): 0.997 | normalized growth (locus YHR030C, strain SLT2, stronger effect = lower value): 1.05 and 1.01 | normalized growth (locus YHR079C, strain IRE1 (second series), stronger effect = lower value): 1 | normalized growth (locus YHR079C, strain IRE1, stronger effect = lower value): 1.02 | normalized growth (locus YHR094C, strain hxt1, stronger effect = lower value): 1.02 | normalized growth (locus YHR129C, strain ARP1, stronger effect = lower value): 1.06 | normalized growth (locus YHR142W, strain chs7, stronger effect = lower value): 0.78 (active) | normalized growth (locus YHR200W, strain rpn10, stronger effect = lower value): 0.999 | normalized growth (locus YIL066C, strain RNR3, stronger effect = lower value): 1.03 | normalized growth (locus YIL073C, strain SPO22, stronger effect = lower value): 0.994 | normalized growth (locus YIL125W, strain kgd1, stronger effect = lower value): 1.03 | normalized growth (locus YIR030C, strain dcg1, stronger effect = lower value): 1.01 | normalized growth (locus YJL092W, strain hpr5, stronger effect = lower value): 1.01 | normalized growth (locus YJL095W, strain BCK1 (second series), stronger effect = lower value): 0.83 (active) | normalized growth (locus YJL095W, strain BCK1, stronger effect = lower value): 1.04 and 1.01 | normalized growth (locus YJL115W, strain asf1, stronger effect = lower value): 1.04 | normalized growth (locus YJL129C, strain trk1, stronger effect = lower value): 0.921 | normalized growth (locus YJL134W, strain LCB3, stronger effect = lower value): 1.03 | normalized growth (locus YJL154C, strain vps35, stronger effect = lower value): 1.02 | normalized growth (locus YJL164C, strain tpk1, stronger effect = lower value): 0.865 (active) | normalized growth (locus YJL166W, strain qcr8, stronger effect = lower value): 0.845 (active) | normalized growth (locus YJL168C, strain set2, stronger effect = lower value): 1.02 | normalized growth (locus YJL187C, strain SWE1 (second series), stronger effect = lower value): 1 | normalized growth (locus YJR043C, strain POL32, stronger effect = lower value): 0.969 | normalized growth (locus YJR066W, strain TOR1, stronger effect = lower value): 0.96
